# Results filed as inconclusive are left out. Calls of active or inactive are those of the source. Calls come from the whole dose curve; as a rule, active = well fitted cell-killing curve with a large enough effect; inconclusive = small, poorly fitted or top-dose-only effect, or effect the other way; inactive = no such curve, though single readings can be large or run the other way.
# Assay: Quantitative High-Throughput drug screen in 47 multiple myeloma cell lines against the NCATS MIPE library collection: KMS28PE_JCRB cell viability assay (AID 1918983); note: nearly all actives have a fitted effect of over 35% in size
# Conditions: KMS28PE multiple myeloma viability, CellTiter-Glo ATP, 48 h; series mostly up to 45.8 µM
# From the text: PI: Beverly A. Mock Ph.D.
# Laboratory of Cancer Biology and Genetics,
# Center for Cancer Research, National Cancer Institute,
# National Institute of Health, Bethesda, Maryland
# Drug resistance and disease progression are common in multiple myeloma (MM) patients, underscoring the need for new therapeutic combinations. […] We hypothesized that effective combinations would reduce MYC expression and enhance p16 activity. […] These preclinical data identify potentially useful drug combinations for evaluation in drug-resistant MM and reveal potential mechanisms of combined drug sensitivity.
# Described herein is the primary MIPE qHTS used to cherrypick compounds. Validated compounds were then further tested for potential synergistic activiy.
# [1] Peat TJ, Gaikwad SM, Dubois W, Gyabaah-Kessie N, Zhang S, Gorjifard S, Phyo Z, Andres M, Hughitt VK, Simpson RM, Miller MA, Girvin AT, Taylor A, Williams D, D'Antonio N, Zhang Y, Rajagopalan A, Flietner E, Wilson K, Zhang X, Shinn P, Klumpp-Thomas C, McKnight C, Itkin Z, Chen L, Kazandijian D, Zhang J, Michalowski AM, Simmons JK, Keats J, Thomas CJ, Mock BA. Drug combinations identified by high-throughput screening promote cell cycle transition and upregulate Smad pathways in myeloma. Cancer Lett. 2023 Aug 1;568:216284. doi: 10.1016/j.canlet.2023.216284. Epub 2023 Jun 24. PMID: 37356470; PMCID: PMC10408729.
# SEQUENCE No. (e.g., 1, 2, 3, etc.); […] (e.g., Cells, Incubation, Reagent, etc.); VALUE and DESCRIPTION.
# 1; Cells; 5 uL; white, solid bottom 1536-well Greiner assay plate.
# 2; Compounds; 23 nL; Kalypsis pin tool (Wako USA) equipped with a 1536-well pin head to transfer to the assay plates.
# 3; Incubation; 48 hours; 37C incubation.
# 4; Reagent;5uL; CellTiter Glo (Promega).
# 5; Detector; 425V; Luminescence; Viewlux PerkinElmer.
# NOTES (numbers refer to Sequence numbers above)
# 1. The cell-based screening methods employed in this study were like those previously published. Briefly, the corresponding myeloma cell lines were screened in 1,536-well plates with 500 cells, 5-uL per well for inhibition of cell viability (assessed by measuring ATP levels with CellTiterGlo).
# 2. NCATS MIPE 4.0 library of approved and investigational drugs were added using the Kalypsis pin tool. Wells treated with DMSO only for 100% viability and media only for 0% viability were used as controls.
# 3. The assay plates were covered and incubated for 48 hours in a 37C, 5% CO2 incubator with controlled humidity.
# 4. After 48 hours, CellTilter-GloTM luminescent substrate mix (Promega) reagent was added to the assay plate and plates we incubated for 5 min at room temperature.
# 5. Signal was measured as median relative luminescence units on a ViewLux (PerkinElmer) multiplate reader.
# [1] Heske CM, Davis MI, Baumgart JT, Wilson K, Gormally MV, Chen L, Zhang X, Ceribelli M, Duveau DY, Guha R, Ferrer M, Arnaldez FI, Ji J, Tran HL, Zhang Y, Mendoza A, Helman LJ, Thomas CJ. Matrix Screen Identifies Synergistic Combination of PARP Inhibitors and Nicotinamide Phosphoribosyltransferase (NAMPT) Inhibitors in Ewing Sarcoma. Clin Cancer Res. 2017 Dec 1;23(23):7301-7311. doi: 10.1158/1078-0432.CCR-17-1121. Epub 2017 Sep 12. PMID: 28899971; PMCID: PMC6636827.
# Potency is the fitted concentration of half-maximal effect.
row,Compound,Potency
1,CC(=O)O[C@@]12CO[C@H]1C[C@H](O)[C@@]1(C)C(=O)[C@H](O)C3=C(C)[C@@H](O)C[C@@](O)([C@@H](OC(=O)c4ccccc4)[C@@H]21)C3(C)C,2.64 µM (active)
2,O=c1cccc2n1CC1CNC[C@H]2C1,inactive
3,CC(O)=C(C#N)C(=O)Nc1cc(Br)ccc1Br,14.8 µM (active)
4,C[C@@H]1[C@H](O)[C@@H](C)C=CC=CCCC=CC=CC=CC=C[C@H](O[C@H]2O[C@@H](C)[C@H](O)[C@@H](N)[C@@H]2O)CC2O[C@](O)(C[C@@H](O)[C@H](O)CC[C@@H](O)C[C@@H](O)C[C@@H](O)CC(=O)O[C@H]1C)C[C@H](O)[C@H]2C(=O)O,inactive
5,C=C[C@@H]1CN2CCC1C[C@@H]2[C@@H](O)c1ccnc2ccccc12 (stereo not given in full),18.7 µM (active)
6,CC=C(C)C(=O)O[C@H]1C(C)=C2[C@@H]3OC(=O)[C@@](C)(O)[C@@]3(O)[C@@H](OC(=O)CCC)C[C@](C)(OC(C)=O)[C@@H]2[C@@H]1OC(=O)CCCCCCC,0.132 µM (active)
7,Cc1[nH]nc2ccc(-c3cncc(OC[C@@H](N)Cc4c[nH]c5ccccc45)c3)cc12,0.833 µM (active)
8,C#CC1(O)CCC2C3CCC4=CC(=O)CCC4(C)C3CCC21C (stereo not given),20.9 µM (active)
9,CCN1CCN(C(=O)Cc2ccc(Nc3ncc(F)c(Nc4ccc(C(=O)Nc5ccccc5Cl)cc4)n3)cc2)CC1,14.8 µM (active)
10,Clc1ccccc1C(c1ccccc1)(c1ccccc1)n1cccn1,11.8 µM (active)
11,CN1[C@H]2CC(O)C[C@H]1[C@H]1O[C@H]12 (stereo not given in full),20.9 µM (active)
12,COC1=CC(C)=C[C@@H](C)[C@@H](O)[C@@H](C)CC(C)=CC=C[C@H](OC)[C@H]([C@@H](C)[C@@H](O)[C@H](C)[C@@]2(O)C[C@@H](O)[C@H](C)[C@@H](C(C)C)O2)OC1=O,14.8 µM (active)
13,O=S(=O)(F)Cc1ccccc1,inactive
14,COc1ccc(CC2NCCc3cc(OC)c(OC)cc32)cc1OC (stereo not given),inactive
15,CCNC(=O)C[C@@H]1N=C(c2ccc(Cl)cc2)c2cc(OC)ccc2-n2c(C)nnc21,0.264 µM (active)
16,COc1cccc2c1[C@]13CCN(CC4CC4)[C@H](C2)[C@]1(OC)CCC(=O)C3,inactive
17,c1cc2c(cc1[C@H]1OC[C@H]3[C@H]1CO[C@H]3c1ccc3c(c1)OCO3)OCO2,inactive
18,O=C1C=CC[C@@H]2[C@H]3CCCN4CCC[C@@H](CN12)[C@@H]34,16.6 µM (active)
19,C[C@@]12OC(=O)[C@]1([C@@H](O)[C@@H]1C=CCCC1)NC(=O)[C@H]2CCCl,0.0083 µM (active)
20,CCNC(=O)CC1N=C(c2ccc(Cl)cc2)c2cc(OC)ccc2-n2c(C)nnc21 (stereo not given),20.9 µM (active)

row,Compound,Potency
1,CC(N[C@H]1C[C@H]1c1ccccc1)c1ccc2c(c1)OCCO2 (stereo not given in full),0.469 µM (active)
2,COc1cc2cc(c1Cl)N(C)C(=O)C[C@H](OC(=O)C(C)C)[C@]1(C)O[C@H]1[C@H](C)[C@@H]1C[C@@](O)(NC(=O)O1)[C@H](OC)C=CC=C(C)C2,inactive
3,O=C(Oc1ccc([N+](=O)[O-])cc1)N1CCC(C(O)(c2ccc3c(c2)OCO3)c2ccc3c(c2)OCO3)CC1,inactive
4,CC1(N2CCC(n3c([C@@H]4CCCNC4)nc4ccccc43)CC2)CCCCCCC1,inactive
5,CSCC[C@@H](NC(=O)[C@@H](Cc1ccccc1)NC(=O)CNC(=O)CNC(=O)[C@@H](N)Cc1ccc(O)cc1)C(=O)O,inactive
6,O=c1[nH]c2ccccc2n1C1CCN(Cc2ccc(-c3[nH]c4cc5ncnc5cc4nc3-c3ccccc3)cc2)CC1,20.9 µM (active)
7,COC1=C[C@@H]2[C@@H]3Cc4ccc(OC)c(O)c4[C@]2(CCN3C)CC1=O,inactive
8,CC[C@H]1C=CC=CC[C@@H](C)[C@H](O)[C@@](C)(O)C(=O)[C@@H](C)[C@H](O)[C@@H](C)C(=O)[C@@H](C)[C@H](O)[C@@H](C)C=CC(=O)O[C@@H]2[C@@H](C)[C@H](CC1)O[C@]1(CC[C@H](C)[C@H](C[C@@H](C)O)O1)[C@H]2C,20.9 µM (active)
9,C[C@@H]1O[C@@H](O[C@@H]2C=C3CC[C@@H]4[C@@H](CC[C@]5(C)[C@H](c6ccc(=O)oc6)CC[C@@]45O)[C@@]3(C)CC2)[C@H](O)[C@H](O)[C@H]1O,0.0166 µM (active)
10,O=[N+]([O-])c1ncc[nH]1,0.105 µM (active)
11,CC(C)N(CCNC(=O)CN1CCCC1=O)C(C)C,inactive
12,Oc1ccc2c3c1O[C@H]1c4[nH]c5c(c4C[C@@]4(O)[C@@H](C2)N(CC2CC2)CC[C@]314)C[C@@]1(O)[C@H]2Cc3ccc(O)c4c3[C@@]1(CCN2CC1CC1)[C@H]5O4,inactive
13,CC[C@@H]1[C@@H](C)O[C@@](O)([C@@H](C)[C@H](O)[C@H](C)[C@H]2OC(=O)C=CC=C[C@@H](C)[C@@H]([C@@H](C)[C@@H](O)[C@H](C)[C@@]3(O)C[C@H](O[C@H]4C[C@H](O)[C@H](O)[C@H](C)O4)[C@H](CC)[C@@H](C)O3)OC(=O)C=CC=C[C@@H]2C)C[C@H]1O[C@H]1C[C@H](O)[C@H](O)[C@H](C)O1,0.372 µM (active)
14,CC(=O)N(C)c1cccc(-c2ccnc3c(C(=O)c4cccs4)cnn23)c1,inactive
15,CN1CCN(c2ccc([N+](=O)[O-])c3no[n+]([O-])c23)CC1,18.7 µM (active)
16,COc1ccc2c(c1)CN(C)CC2c1ccc(Cl)c(Cl)c1 (stereo not given),18.7 µM (active)
17,Cc1c(C(=O)Nc2cccc(C(F)(F)F)c2)cc(-c2ccccc2)n1CCCN1CCOCC1,16.6 µM (active)
18,COc1cc([C@@H]2c3cc4c(cc3[C@@H](O)C3COC(=O)C32)OCO4)cc(OC)c1O (stereo not given in full),0.0418 µM (active)
19,Cc1ccccc1-n1c(Cn2ncc3c(N)ncnc32)nc2cccc(C)c2c1=O,9.35 µM (active)
20,CC(C)[C@]12O[C@@H]1[C@@H]1O[C@]13[C@]1(O[C@H]1C[C@@H]1C4=C(CC[C@@]13C)C(=O)OC4)[C@H]2O,inactive
